Measurements as given in PubChem BioAssay (NCI).
Compounds without any hit were thinned out: in the full panel of roughly 83,000, 20% have a hit.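 Results are percent growth after 48 hours of single-concentration exposure. 100 means growth as in untreated cells, lower positive values show inhibition; negative values down to -100 show cell death.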 Activity calls are given as the source filed them. How the source made its calls: active means growth percent below 10; inactive means the rest.

Tests used:
Assay in all cases: NCI-60 one-dose screen, 48 h (100 = growth as untreated, 0 = no growth, -100 = all killed)
Conditions in all cases: 10 µM unless noted
HCT-15 colon = test system: HCT-15 colon
HT29 colon = test system: HT29 colon
SNB-75 CNS = test system: SNB-75 CNS
U251 CNS = test system: U251 CNS
PC-3 prostate = test system: PC-3 prostate
SK-MEL-5 melanoma = test system: SK-MEL-5 melanoma
UACC-62 melanoma = test system: UACC-62 melanoma
LOX IMVI melanoma = test system: LOX IMVI melanoma
SK-MEL-28 melanoma = test system: SK-MEL-28 melanoma
SNB-19 CNS = test system: SNB-19 CNS

Measured: growth

CCn1c(Sc2nnc(NC(=O)CCN3CCCC3)s2)nc2c1c(=O)n(C)c(=O)n2C
inactive: HCT-15 colon 104% | HT29 colon 107% | SNB-75 CNS 97.8% | U251 CNS 95.3% | PC-3 prostate 103% | SK-MEL-5 melanoma 104% | UACC-62 melanoma 101% | LOX IMVI melanoma 99.9% | SK-MEL-28 melanoma 111%

N#Cc1c(N)n2c(nc1=Nc1ccc([N+](=O)[O-])cc1)sc1cc(Cl)ccc12
inactive: HCT-15 colon 95.9% | HT29 colon 99.2% | SNB-75 CNS 60.9% | U251 CNS 85.8% | PC-3 prostate 81.8% | SK-MEL-5 melanoma 73% | UACC-62 melanoma 53.1% | LOX IMVI melanoma 79.4% | SK-MEL-28 melanoma 106%

O=C(O)c1ccccc1C(=O)Nc1ccc(Cl)cc1
inactive: HCT-15 colon 98.5% | HT29 colon 104% | SNB-75 CNS 95.8% | U251 CNS 89.9% | PC-3 prostate 96.6% | SK-MEL-5 melanoma 93.9% | UACC-62 melanoma 48.8% | LOX IMVI melanoma 63.8% | SK-MEL-28 melanoma 96.7%

COc1ccc(-c2cn(-c3cccc(C(=O)/C=C/c4cc(OC)c(OC)c(OC)c4)c3)c(=O)[nH]2)cc1
active: HCT-15 colon 3.15% | HT29 colon -67.1% | U251 CNS -51.8% | SK-MEL-5 melanoma -54% | UACC-62 melanoma -42.8% | LOX IMVI melanoma -68% | SK-MEL-28 melanoma -33.9%
inactive: SNB-75 CNS 49.6%

NS(=O)(=O)c1cn(-c2ncnc3nc[nH]c23)ccc1=O
inactive: HCT-15 colon 94% | SNB-75 CNS 75.4% | SNB-19 CNS 97.2% | U251 CNS 102% | PC-3 prostate 96.1% | SK-MEL-5 melanoma 97.6% | UACC-62 melanoma 89.7% | LOX IMVI melanoma 99.9%

CN(C)CN1CCN(c2ccc3nc(-c4ccc5nc(-c6ccc(C(F)(F)F)cc6)[nH]c5c4)[nH]c3c2)CC1
inactive: HCT-15 colon 91.6% | HT29 colon 29.3% | SNB-75 CNS 38.8% | U251 CNS 60% | PC-3 prostate 68.4% | SK-MEL-5 melanoma 23.6% | UACC-62 melanoma 44.8% | LOX IMVI melanoma 32.2% | SK-MEL-28 melanoma 42.7%

COc1ccc(-c2nnc(-c3ccc4c(c3)nc(-c3ccccc3)n4C3CCCCC3)o2)cc1
inactive: HCT-15 colon 41.9% | HT29 colon 34.9% | SNB-75 CNS 98.7% | U251 CNS 71.3% | PC-3 prostate 18.5% | SK-MEL-5 melanoma 24.9% | UACC-62 melanoma 43.7% | LOX IMVI melanoma 36.9% | SK-MEL-28 melanoma 88.5%

Cc1cc2c(F)c(Oc3ncnc(Nc4ccc(N5C[C@@H](C)N[C@@H](C)C5)cc4)c3C#N)cc(F)c2[nH]1
inactive: U251 CNS 11.2% | PC-3 prostate 42.4% | SK-MEL-5 melanoma 21.7% | UACC-62 melanoma 85.8%
active: HCT-15 colon 0.331% | HT29 colon -47.6% | SNB-75 CNS -28.2% | LOX IMVI melanoma -60.5% | SK-MEL-28 melanoma -63.6%

CC(=O)Nc1nccs1
inactive: HCT-15 colon 98% | HT29 colon 101% | SNB-75 CNS 106% | U251 CNS 98.9% | PC-3 prostate 96.1% | SK-MEL-5 melanoma 101% | UACC-62 melanoma 92.7% | LOX IMVI melanoma 94.8% | SK-MEL-28 melanoma 98.6%

C/C(=N\NC(N)=S)c1nc2ccc(Cl)cc2[nH]1
inactive: HCT-15 colon 35.7% | HT29 colon 32.8% | SNB-75 CNS 43.6% | U251 CNS 49.9% | PC-3 prostate 52.3% | SK-MEL-5 melanoma 45.3% | UACC-62 melanoma 36.7% | LOX IMVI melanoma 43.7% | SK-MEL-28 melanoma 68.7%

O=C1C2=C(CCN(Cc3ccccc3)C2)N2CCN=C2N1Cc1ccc(F)cc1F
inactive: HCT-15 colon 20.4% | HT29 colon 34% | SNB-75 CNS 46.7% | U251 CNS 21.3% | PC-3 prostate 21.3% | SK-MEL-5 melanoma 27.5% | UACC-62 melanoma 44.5% | LOX IMVI melanoma 39.3% | SK-MEL-28 melanoma 57.9%

CCOC(=O)c1nnn(C(Cc2ccccc2Cl)C(=O)OCC)c1C (configuration not stated)
inactive: HCT-15 colon 107% | HT29 colon 86.8% | SNB-75 CNS 89.5% | U251 CNS 96.1% | PC-3 prostate 94% | SK-MEL-5 melanoma 101% | UACC-62 melanoma 99.9% | LOX IMVI melanoma 104% | SK-MEL-28 melanoma 111%

O=C1C(Cl)C(c2ccccc2Cl)N1n1cnnc1 (configuration not stated)
inactive: HCT-15 colon 101% | HT29 colon 103% | SNB-75 CNS 74% | U251 CNS 99.6% | PC-3 prostate 88% | SK-MEL-5 melanoma 97.3% | UACC-62 melanoma 94.7% | LOX IMVI melanoma 91.4% | SK-MEL-28 melanoma 96.4%

C[C@@H](C[C@H](CCOCc1cccnc1)c1ccccc1)c1cc2ccccc2o1
inactive: HCT-15 colon 91.1% | HT29 colon 78.1% | SNB-75 CNS 85.6% | U251 CNS 93.6% | PC-3 prostate 75.6% | SK-MEL-5 melanoma 98.4% | UACC-62 melanoma 81.2% | LOX IMVI melanoma 95.8% | SK-MEL-28 melanoma 102%

COc1ccc(-c2nnc(SCC(=O)NC3=NN=C(c4ccccc4)CS3)o2)cc1
inactive: HCT-15 colon 106% | HT29 colon 96.1% | SNB-75 CNS 88.1% | U251 CNS 87.2% | PC-3 prostate 86.8% | SK-MEL-5 melanoma 107% | UACC-62 melanoma 95.2% | LOX IMVI melanoma 101% | SK-MEL-28 melanoma 109%

Cc1ccc(S(=O)(=O)Nc2sccc2-c2nc(-c3ccccc3)no2)cc1
inactive: HCT-15 colon 97.9% | HT29 colon 100% | SNB-75 CNS 84.4% | U251 CNS 93.9% | PC-3 prostate 86.4% | SK-MEL-5 melanoma 98.6% | UACC-62 melanoma 79.1% | LOX IMVI melanoma 91% | SK-MEL-28 melanoma 92.9%

CCNCCNc1cc(-c2ccc(C(=O)OC)cc2)c(C#N)c2nc3ccccc3n12
inactive: HCT-15 colon 45.8% | PC-3 prostate 54.1% | SK-MEL-5 melanoma 71.6% | SK-MEL-28 melanoma 17%
active: HT29 colon 4.67% | SNB-75 CNS -38.2% | U251 CNS -29% | UACC-62 melanoma -17.7% | LOX IMVI melanoma -53.4%

COc1ccc(/C=C2\COc3ccc(O)cc3C2=O)cc1OC
inactive: HCT-15 colon 71.3% | HT29 colon 19.9% | SNB-75 CNS 91.3% | U251 CNS 40.8% | PC-3 prostate 64.3% | UACC-62 melanoma 77.1% | LOX IMVI melanoma 11.6% | SK-MEL-28 melanoma 97.3%

C[C@]12CCC(=O)C[C@H]1CC[C@@H]1[C@@H]2CC[C@@]2(C)[C@H]1CC[C@]2(O)C(=O)CO
inactive: HCT-15 colon 104% | HT29 colon 99.4% | SNB-75 CNS 94.4% | U251 CNS 121% | PC-3 prostate 102% | SK-MEL-5 melanoma 104% | UACC-62 melanoma 102% | SK-MEL-28 melanoma 108%

N#Cc1c(NC(=O)c2cccc(C(F)(F)F)c2)sc2c1CCC(=O)C2
active: HCT-15 colon -39.4% | HT29 colon 2.24% | SNB-75 CNS -50.5% | U251 CNS 0.284% | PC-3 prostate -42% | SK-MEL-5 melanoma -95.6% | UACC-62 melanoma -51.1% | LOX IMVI melanoma -12.7% | SK-MEL-28 melanoma -42.5%

Cc1nc(C)c(-c2nn3c(-c4cccc(F)c4)nnc3s2)s1
inactive: HCT-15 colon 101% | HT29 colon 86.6% | SNB-75 CNS 113% | U251 CNS 93.5% | PC-3 prostate 89.3% | SK-MEL-5 melanoma 92.8% | UACC-62 melanoma 96% | LOX IMVI melanoma 99.9% | SK-MEL-28 melanoma 119%

COc1cc2cc(Oc3ccc(NC(=O)Nc4cc(C(F)(F)F)cc(C(F)(F)F)c4)cc3)c(C)nc2cc1OCCN1CCCCC1
active: HCT-15 colon -82.4% | SNB-75 CNS -97.7% | SNB-19 CNS -92.2% | U251 CNS -69.3% | PC-3 prostate -45.2% | SK-MEL-5 melanoma -49.9% | UACC-62 melanoma -84.9% | LOX IMVI melanoma -99.1%

CCOC(=O)Cc1csc2nc(-c3ccccc3)nn12
inactive: HCT-15 colon 113% | HT29 colon 106% | SNB-75 CNS 105% | U251 CNS 106% | SK-MEL-5 melanoma 107% | UACC-62 melanoma 98.6% | LOX IMVI melanoma 89% | SK-MEL-28 melanoma 117%

CNCCNc1nc2ccccc2c2c(=O)c3cc(F)ccc3oc12
inactive: HCT-15 colon 49.1% | HT29 colon 24.5% | SNB-75 CNS 56.8% | U251 CNS 50.2% | PC-3 prostate 46.9% | SK-MEL-5 melanoma 73.3% | UACC-62 melanoma 85% | LOX IMVI melanoma 44.6% | SK-MEL-28 melanoma 84.5%

CCOc1ccc(-c2nc3ccc(-c4nc5ccc(N6CCN(C)CC6)cc5[nH]4)cc3[nH]2)cc1OCC
active: SNB-75 CNS 6.64% | U251 CNS 4.64% | SK-MEL-5 melanoma 8.43% | UACC-62 melanoma -14.3% | LOX IMVI melanoma -74.5% | SK-MEL-28 melanoma -27.2%
inactive: HCT-15 colon 63.7% | HT29 colon 19.4%

COC1=CC(c2ccc[nH]2)=N/C1=C\c1[nH]c(C)c(C(=O)OCCn2cc(CCC[C@@H]3Cc4cc(O)ccc4C4CC[C@]5(C)[C@@H](O)CC[C@H]5C43)nn2)c1C (some centres not stated)
active: LOX IMVI melanoma -17%
inactive: HCT-15 colon 25% | HT29 colon 18.9% | SNB-75 CNS 44.7% | U251 CNS 47.1% | PC-3 prostate 50.4% | SK-MEL-5 melanoma 88.2% | SK-MEL-28 melanoma 94.5%

COc1ccc(-c2nc3ccccn3c2/C=C/C(=O)c2cc(OC)c(OC)c(OC)c2)cc1
inactive: HCT-15 colon 50.4% | HT29 colon 45.2% | SNB-75 CNS 44.3% | U251 CNS 36% | PC-3 prostate 56.2% | SK-MEL-5 melanoma 26.9% | UACC-62 melanoma 45.2% | LOX IMVI melanoma 44.2% | SK-MEL-28 melanoma 41.1%

COc1ccc(NC(=O)C(=O)c2c[nH]c3ccc(F)cc23)cc1
inactive: HCT-15 colon 99.2% | HT29 colon 88.4% | SNB-75 CNS 99.7% | U251 CNS 91% | PC-3 prostate 91.5% | SK-MEL-5 melanoma 97.4% | UACC-62 melanoma 99.3% | LOX IMVI melanoma 105% | SK-MEL-28 melanoma 109%

Cc1cc(=O)c2cc3nc(-c4cccnc4)oc3c(Br)c2o1
inactive: HCT-15 colon 106% | HT29 colon 103% | SNB-19 CNS 131% | U251 CNS 97.8% | PC-3 prostate 99.6% | SK-MEL-5 melanoma 105% | UACC-62 melanoma 104% | LOX IMVI melanoma 98% | SK-MEL-28 melanoma 119%

O=C(Nc1ccccc1Cl)OCCN1CCOCC1
inactive: HCT-15 colon 102% | SNB-75 CNS 111% | SNB-19 CNS 103% | U251 CNS 103% | PC-3 prostate 77.5% | SK-MEL-5 melanoma 108% | UACC-62 melanoma 101% | LOX IMVI melanoma 102% | SK-MEL-28 melanoma 110%
